Test results from PubChem BioAssay (NCI).
The panel holds about 79,000 compounds, 15% with a hit somewhere; the sample as a whole holds those more often. The source made the active and inactive calls. No stated cut-off is given here; in the data, active means growth inhibition above about 70%; inactive means the rest.

Test: NCI Yeast Anticancer Drug Screen. Data for the sgs1 strain (AID 173);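 further: 0% = growth of vehicle-only control cultures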
Conditions: S. cerevisiae sgs1 mutant, stronger effect = higher value
Procedure: Growth inhibition of yeast strains with defined genetic alterations is measured as a screen for potential anti-cancer activity. Selected strains with alterations in DNA damage repair or cell cycle control were exposed to compounds and growth inhibition was measured relative to vehicle treated controls. The strain used in this assay is sgs1

Measured: growth inhibition

CNC(=O)OCC1C2=C(C(=O)C(C)=C(N)C2=O)N2CC3C(N3C)C12OC (stereo not given)
inactive: at 1.2 µM 4% | at 3.7 µM 8% | at 11.0 µM 18% | at 33.0 µM 29% | at 100.0 µM 54%

CC1CCC2(NC1)OC1CC3C4CCC5CC(OC6OC(CO)C(OC7OC(CO)C(O)C(OC8OCC(O)C(O)C8O)C7OC7OC(CO)C(O)C(O)C7O)C(O)C6O)CCC5(C)C4CCC3(C)C1C2C (stereo not given)
inactive: at 1.2 µM 2% | at 3.7 µM 0% | at 11.0 µM 2% | at 33.0 µM -4% | at 100.0 µM 61%

C[C@@]12CCC(=O)C=C1CC[C@H]1C2=CC[C@]2(C)C1CC[C@@]2(C)O (stereo not given in full)
inactive: at 1.2 µM 1% | at 3.7 µM -6% | at 11.0 µM 14%
active: at 33.0 µM 72% | at 100.0 µM 91%

CC(Cc1ccccc1)N(C)Cc1nc(C2CCC([N+](=O)[O-])O2)no1 (stereo not given)
inactive: at 1.2 µM -26% | at 3.7 µM 5% | at 11.0 µM 20% | at 33.0 µM 50% | at 100.0 µM 67%

O=[N+]([O-])c1ccc(C=Cc2ccccc2)cc1.[C-]#[O+].[C-]#[O+].[C-]#[O+].[Cr]
inactive: at 1.2 µM 9% | at 3.7 µM 30% | at 11.0 µM 66%
active: at 33.0 µM 91% | at 100.0 µM 88%

Oc1c(Br)cc(Br)cc1Br
inactive: at 1.2 µM 13% | at 3.7 µM 12% | at 11.0 µM 6% | at 33.0 µM 37%
active: at 100.0 µM 88%

CN(C)CCC(C(=O)C(Br)Br)(c1ccccc1)c1ccccc1
inactive: at 1.2 µM -1% | at 3.7 µM 17%
active: at 11.0 µM 94% | at 33.0 µM 99% | at 100.0 µM 99%

COC(COC(=O)N1CCN(C=O)CC1)C1=C(N2CC2)C(=O)C(C)=C(N2CC2)C1=O (stereo not given)
inactive: at 1.2 µM 20% | at 3.7 µM 14% | at 11.0 µM 24% | at 33.0 µM 40% | at 100.0 µM 64%
